Compound activity from PubChem BioAssay.
JMJD2A Tudor inh – inhibitors of human JMJD2A Tudor domain; Potency, µM (highest dose often 114 µM), for the others: at the top dose activity change, negative = inhibition, most hits filed as inhibitors; 390,000 tested, 4.4% active; O75164; AlphaScreen JMJD2A-Tudor / H3K4me3 peptide binding; further: on the % scale 0 is the no-effect control and ±100 the full control effect; nearly all actives have a fitted effect of over 50% in size
VDR inh – vitamin D3 receptor (human) inhibition | P11473 | VDR-SRC2-3 peptide fluorescence polarization, 2 h | Potency, µM, for the others: max response, negative = inhibition, hits mostly inhibitors | 400,000 tested, 0.93% active | AID 504847; further: on the % scale 0 is the no-effect control and ±100 the full control effect
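VDR–SRC2-3 interaction, FP format. Cmpds 23 nl via pintool, brief spin, 2 h ambient incubation.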
G9a block – G9a (human) methyltransferase inhibition; Q96KQ7; 350,000 tested, 8.8% active; Potency, µM (doses to about 102 µM), inactives show at the highest dose activity, negative = inhibition, usual class: inhibitors; G9a H3K9 monomethylation, AlphaScreen, 2 h; AID 504332; further: on the % scale 0 is the no-effect control and ±100 the full control effect; nearly all actives have a fitted effect of over 75% in size
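Using a bead-based AlphaScreen, monomethylated H3K9 product from 2 h room-temperature reactions (G9a 20 nM, peptide 500 nM, SAM 20 uM) was detected with 0.5 ug/mL rabbit anti-H3K9me1 antibody.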
BAZ2B inh – BAZ2B (human) inhibition. Q9UIF8. AlphaScreen BAZ2B-H3K14Ac peptide displacement. Potency, µM (highest dose often 114 µM), inactives show at the top dose activity change, negative = inhibition, hits mostly inhibitors. 360,000 tested, 4.4% active; further: on the % scale 0 is the no-effect control and ±100 the full control effect; nearly all actives have a fitted effect of over 60% in size
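Multi-concentration screen (max 110 uM) measuring displacement of acetylated histone H3 peptide from BAZ2B by AlphaScreen, using 50 nM protein, 50 nM peptide and 10 ug/mL streptavidin donor plus Ni-chelate acceptor beads.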
PLK1 PBD block – blocks phosphopeptide binding to human PLK1 polo-box domain | Potency, µM, without a hit: max response, negative = inhibition, most hits filed as inhibitors | P53350 | Plk1 PBD binding of FITC phosphopeptide, fluorescence polarization | 360,000 tested, 2.8% active; further: series mostly up to about 57 µM; on the % scale 0 is the no-effect control and ±100 the full control effect; nearly all actives have a fitted effect of over 65% in size
HP1b binding inh – blocks HP1-beta chromodomain binding to methylated histone tails. AlphaScreen HP1-beta / biotin-H3K9me3 peptide binding. 390,000 tested, 0.56% active. Potency, µM (series often up to 114 µM), for inactives: top-dose activity change, negative = inhibition, hits mostly inhibitors. AID 540317; further: nearly all actives have a fitted effect of over 70% in size
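AlphaScreen: HP1-beta (50 nM) preformed 30 min with biotin-H3(1-18)K9me3 peptide (50 nM) in PBS pH 7.4, 0.01% Tween-20. Compound added for 30 min at RT, then streptavidin donor/nickel chelate acceptor beads (10 ug/mL) for 30 min.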
Numbers without * were called inactive; u = inconclusive; x = no result shown; [ ] = another dose, or the depositor's remark. This is a sample that favours compounds with a hit; in the whole collection about 11% have one here. The call rests on the fitted dose curve; in most records, active means well fitted curve in the direction sought with a large enough effect; inconclusive means small, poorly fitted or top-dose-only effect, or another doubt; inactive means no such curve, though single readings can be large; an effect the other way counts as inactive or inconclusive. Potency means the concentration at half of the fitted maximal effect.

SMILES	JMJD2A Tudor inh	VDR inh	G9a block	BAZ2B inh	PLK1 PBD block	HP1b binding inh
O=C(Nc1nccs1)C1CC=CC2CCN(Cc3ccc(Cl)c(Cl)c3)C(=O)C21 (stereo not drawn)	-13%	-20%	x	x	x	31%
O=C(Cn1nc(-c2cccc(Cl)c2)ccc1=O)NCC1COCCO1 (stereo not drawn)	3%	13%	-5%	79µM*	-4%	41%
CCOc1ccc(S(=O)(=O)N/N=C2/CCCC(=O)C2)cc1	-26%	23%	10µM*	1%	-12%	26%
CN(C)c1cc(-c2ccc(Cl)cc2)oc(=O)c1Cl	-15%	6%	-11%	-14%	-2%	18%
CCN1CCN(C(CNS(=O)(=O)c2ccc(Br)cc2)c2cccnc2)CC1 (stereo not drawn)	-10%	-3%	20%	-1%	0%	34%
CC1(C)CC(C)(c2ccc(O)cc2O)N(c2cccc(Cl)c2)C(=S)N1 (stereo not drawn)	u	-8%	u	u	-2%	-14%
COc1ccc(C(=O)CSc2ncn[nH]2)cc1OC	40µM*	9%	u	8%	-28%	32%
Cc1ccccc1CNC(=O)CN(c1cccc([N+](=O)[O-])c1)S(C)(=O)=O	1%	2%	-8%	-2%	4%	53%
CCOc1ccc(NC(=O)NC(C)c2c(-n3cccc3)sc(C)c2C)cc1 (stereo not drawn)	-18%	-3%	-26%[59 µM]	-35%	x	-8%
COc1ccc(N(CC(=O)N2CCN(c3ccccc3F)CC2)S(=O)(=O)c2c(C)noc2C)cc1	-11%	32%	0%	-12%	-11%	25%
Cc1ccc(C(=O)CSC2=NC(N)=C(C#N)C3(CCCCC3)C2C(N)=O)cc1 (stereo not drawn)	u	u	40µM*	-35%	u	u
Cc1ccccc1N1C(=O)C(Oc2ccc(Cl)cc2)C1CNC(C)(C)C (stereo not drawn)	-2%	6%	15%[59 µM]	-9%	0%	17%
S=c1[nH]nc(COc2ccccc2)n1C1CCCCC1	50µM*	16%	2.5µM*	0%	-13%	9%
CCOc1ccc(-c2nc(SCC(=O)Nc3ccc(C)c(C)c3)n3[nH]c(=O)cc3n2)cc1	50µM*	2%	-4%[59 µM]	50µM*	x	u
Cc1ccc(SCCc2cc[n+](CC(=O)c3ccccc3)cc2)cc1	2%	-21%	u	-6%	-24%	16%
Fc1ccccc1-c1csc(=Nc2cccnc2)n1CCCn1ccnc1	u	3%	45µM*	45µM*	-8%	-19%
CC(C)N=c1scc(-c2cccs2)n1/N=C/c1ccc(O)c(O)c1O	22µM*	12%	4µM*	32µM*	u	25µM*
COc1ccc(C(c2nnnn2C2CCCC2)N2CCc3ccccc3C2)cc1OC (stereo not drawn)	-33%	3%	-6%[59 µM]	u	0%	29%
O=C(NN=C1CCCC1)c1cccc(O)c1	-16%	-5%	-1%	-13%	-17%	11%
CCOC(=O)C1CCN(C2=NC(=O)/C(=C/c3ccccc3OC)S2)CC1	-9%	0%	-7%	2%	0%	31%
C/C=C(\C)C(=O)OC1CC(C)(C)C[C@H]2C3=CC[C@@H]4[C@@]5(C)CCC(O[C@@H]6O[C@@H](C(=O)O)[C@@H](O)C(O[C@@H]7OC[C@H](O)[C@@H](O)[C@@H]7O[C@@H]7OC(CO)C(O)[C@@H](O)[C@@H]7O)C6O[C@@H]6OC(CO)C(O)C(O)C6O)[C@@](C)(CO)[C@@H]5CC[C@]4(C)[C@]3(C)CC(O)[C@@]12CO (stereo partly drawn)	79µM*	u	x	x	-27%	11%
O=C(Nc1ccc2cn[nH]c2c1)c1ccccc1F	-15%	-17%	1%[59 µM]	4%	-1%	27%
COc1ccc(S(=O)(=O)N2CC(O)CC2C(=O)Nc2cccnc2)cc1 (stereo not drawn)	2%	-1%	x	-10%	3%	25%
O=C(CN1C(=O)C2CC=CCC2C1=O)Nc1ccc(Br)cc1 (stereo not drawn)	-13%	0%	0%	0%	-5%	20%
Cc1ccc(C(=O)NC2=NC(c3ccc(C)cc3)CC(=O)N2)cc1 (stereo not drawn)	-10%	12%	-17%[59 µM]	-3%	x	38%
SMILES	JMJD2A Tudor inh	VDR inh	G9a block	BAZ2B inh	PLK1 PBD block	HP1b binding inh
COc1ccc(/C=C/C(=O)c2cc(Br)ccc2O)cc1OC	-19%	u	25µM*	u	2%	38%
COc1ccc(C2NN=C(c3ccc(C)cc3)S2)cc1 (stereo not drawn)	-12%	-18%	32µM*	11%	u	18%
CC1(C)C(O)C=C[C@@]2(C)C1CC(=O)O[C@@]1(C)C3=CC(=O)OC(c4ccoc4)[C@]3(C)CCC21 (stereo partly drawn)	x	45µM*	-17%[2.33 µM]	x	x	x
COc1ccccc1N1CCN(C2CCN(S(=O)(=O)c3ccc4ccccc4c3)CC2)CC1	u	-13%	45µM*	u	3%	u
CC1CCc2cc(F)ccc2N1C(=O)c1cc2nc(-c3ccco3)cc(C(F)(F)F)n2n1 (stereo not drawn)	2%	1%	50µM*	3%	-6%	26%
CN1CCN(/N=C/c2nc(-c3ccccc3)n3ccccc23)CC1	u	-8%	14µM*	u	-9%	-5%
COc1ccc(Cl)cc1NC(=O)C1CC(c2ccccc2O)=NO1 (stereo not drawn)	-15%	6%	u	3%	-3%	16%
CCOc1ccc(N2C(=O)CC(Sc3nccc(C)n3)C2=O)cc1 (stereo not drawn)	-18%[11.4 µM]	-3%	-6%[59 µM]	-2%	27µM*	-9%
COc1ccc(-c2n[nH]c(=S)n2-c2ccccc2C)cc1	u	-8%	4.5µM*	3%	u	-18%
COc1ccc(C(=O)N(c2ccc(C)cc2)S(=O)(=O)c2ccc(C)cc2)cc1	-23%	5%	-1%[59 µM]	0%	x	18%
Cc1ccc(-c2ccccc2)n1-c1ccc(C(=O)O)cc1	u	-9%	10µM*	u	u	1%
O=C(NCc1ccc(Cl)cc1)C1CCCN1C(=O)Nc1ccccc1 (stereo not drawn)	-17%	0%	30%	9%	-3%	17%
Cc1nc(C)c(CCNC(=O)c2cccc(Cl)c2)s1	2%	-9%	79µM*	10%	-10%	18%
Oc1ccc2ccccc2c1Br	-22%	-17%	u	0%	u	6%
NC(=O)[C@@H]1CCCNc2c(I)cc([N+](=O)[O-])cc2C(=O)N[C@@H](CCCN=C(N)N)C(=O)N[C@@H](CCCN=C(N)N)C(=O)N1	x	x	14µM*	-35%	x	x
CCCCN(C(=O)c1cccc(-n2cccc2)c1)c1c(N)n(CCC)c(=O)[nH]c1=O	14µM*	-2%	4%[0.501 µM]	45µM*	u	79µM*
COc1cc(/C=N/NC(=O)CCc2ccccc2)ccc1O	13%[57.1 µM]	-9%	0%[12.7 µM]	-20%	-10%	28%
CCOC(=O)CSc1nc(C2CC2)cc(-c2ccc(Cl)cc2)c1C#N	-17%	-14%	-2%[59 µM]	19%	24µM*	20%
CCNC(=S)NNC(=O)Nc1ccccc1	32µM*	-6%	3.2µM*	6%	-6%	u
Cc1ccccc1N1CC(C(=O)Nc2nnc(SCCN3CCOCC3)s2)CC1=O (stereo not drawn)	-28%	-15%	16µM*	-29%	-22%	36%
COc1cccc(C2C(C(=O)c3cc4ccccc4o3)=C(O)C(=O)N2CCN2CCOCC2)c1 (stereo not drawn)	-24%	-4%	45µM*	-13%	-19%	7%
Cc1ccccc1CC1(CO)CCCN(C(=O)c2ccc3ncccc3c2)C1 (stereo not drawn)	8.9µM*	40µM*	x	1%	2.7µM*	-2%
